Data published in PubChem BioAssay AID1159580 (chemical genetic matrix, 2015).
About 2,000 (36%) of roughly 5,500 compounds were called active. Not shown: some 18% with an inconclusive outcome. Cut-off read from the data, not from the text of the source: active = normalized growth mostly below about 0.91 (no sharp cut-off); inconclusive = no clear call, values can overlap the other calls; inactive = mostly above about 0.92. The list shows a part of the results.

Test: chemical genetic growth profiling, strain panel (AID 1159580);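 note: tested at 20 µM; growth read once vehicle control cultures reached saturation at 30 °C; 1 = growth at the plate median or of vehicle wells; lower values mean less growth of the strain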
Details: growth OD

Measured: normalized growth

CC(C)[C@@H]1CC[C@@H](C)C[C@H]1O
inactive: S. cerevisiae deletion strains, locus YJR066W, strain TOR1, active compounds read low 0.942 | S. cerevisiae deletion strains, locus YJR075W, strain HOC1, active compounds read low 1.01 | S. cerevisiae deletion strains, locus YKL009W, strain mrt4, active compounds read low 1 | S. cerevisiae deletion strains, locus YKL068W, active compounds read low 1.01 | S. cerevisiae deletion strains, locus YKL085W, strain MDH1 (second series), active compounds read low 1.01 | S. cerevisiae deletion strains, locus YKL085W, strain MDH1, active compounds read low 1.01 | S. cerevisiae deletion strains, locus YKL160W, strain elf1, active compounds read low 0.986 | S. cerevisiae deletion strains, locus YKL190W, strain CNB1, active compounds read low 1.01 | S. cerevisiae deletion strains, locus YKR001C, strain vps1, active compounds read low 1 | S. cerevisiae deletion strains, locus YKR026C, strain gcn3, active compounds read low 0.987 | S. cerevisiae deletion strains, locus YKR091W, strain srl3, active compounds read low 0.974 | S. cerevisiae deletion strains, locus YLL001W, strain dnm1, active compounds read low 0.997 | S. cerevisiae deletion strains, locus YLL026W, active compounds read low 1 | S. cerevisiae deletion strains, locus YLL041C, strain sdh2, active compounds read low 0.978 | S. cerevisiae deletion strains, locus YLR027C, strain aat2, active compounds read low 0.997 | S. cerevisiae deletion strains, locus YLR039C, strain RIC1, active compounds read low 1 | S. cerevisiae deletion strains, locus YLR058C, strain SHM2, active compounds read low 1 | S. cerevisiae deletion strains, locus YLR102C, strain apc9, active compounds read low 1.02 | S. cerevisiae deletion strains, locus YLR113W, strain HOG1, active compounds read low 0.973 | S. cerevisiae deletion strains, locus YLR221C, strain rsa3, active compounds read low 0.999 | S. cerevisiae deletion strains, locus YLR258W, strain gsy2, active compounds read low 0.99 | S. cerevisiae deletion strains, locus YLR262C, strain YPT6 (second series), active compounds read low 0.935 | S. cerevisiae deletion strains, locus YLR262C, strain YPT6, active compounds read low 1.01 | S. cerevisiae deletion strains, locus YLR268W, strain sec22, active compounds read low 1.01 | S. cerevisiae deletion strains, locus YLR320W, strain mms22, active compounds read low 0.991 | S. cerevisiae deletion strains, locus YLR330W, strain CHS5, active compounds read low 1.01 | S. cerevisiae deletion strains, locus YLR342W, strain FKS1 (second series), active compounds read low 1.02 | S. cerevisiae deletion strains, locus YLR342W, strain FKS1, active compounds read low 0.986 | S. cerevisiae deletion strains, locus YLR357W, strain rsc2, active compounds read low 0.953 | S. cerevisiae deletion strains, locus YLR370C, strain arc18, active compounds read low 0.985 | S. cerevisiae deletion strains, locus YLR371W, strain rom2, active compounds read low 1.01 | S. cerevisiae deletion strains, locus YLR384C, strain iki3, active compounds read low 0.999 | S. cerevisiae deletion strains, locus YLR418C, strain cdc73, active compounds read low 1.05 | S. cerevisiae deletion strains, locus YML016C, strain PPZ1, active compounds read low 1.01 | S. cerevisiae deletion strains, locus YML032C, strain rad52, active compounds read low 1 | S. cerevisiae deletion strains, locus YML120C, strain ndi1, active compounds read low 0.989 | S. cerevisiae deletion strains, locus YML124C, strain tub3, active compounds read low 1.02 | S. cerevisiae deletion strains, locus YMR058W, strain fet3, active compounds read low 0.97 | S. cerevisiae deletion strains, locus YMR078C, strain ctf18, active compounds read low 1.02 | S. cerevisiae deletion strains, locus YMR125W, strain sto1, active compounds read low 0.969 | S. cerevisiae deletion strains, locus YMR129W, active compounds read low 0.984 | S. cerevisiae deletion strains, locus YMR205C, strain PFK2, active compounds read low 1.01 | S. cerevisiae deletion strains, locus YMR223W, strain ubp8, active compounds read low 1.03 | S. cerevisiae deletion strains, locus YMR231W, strain pep5, active compounds read low 1 | S. cerevisiae deletion strains, locus YMR307W, strain GAS1, active compounds read low 0.985 | S. cerevisiae deletion strains, locus YNL067W, strain RPL9B, active compounds read low 0.976 | S. cerevisiae deletion strains, locus YNL071W, strain lat1, active compounds read low 0.979 | S. cerevisiae deletion strains, locus YNL128W, strain TEP1, active compounds read low 1.02 | S. cerevisiae deletion strains, locus YNL153C, strain GIM3, active compounds read low 0.95 | S. cerevisiae deletion strains, locus YNL183C, strain NPR1, active compounds read low 0.943 | S. cerevisiae deletion strains, locus YNL209W, strain ssb2, active compounds read low 0.985 | S. cerevisiae deletion strains, locus YNL233W, strain BNI4, active compounds read low 0.988 | S. cerevisiae deletion strains, locus YNL248C, strain rpa49, active compounds read low 0.987 | S. cerevisiae deletion strains, locus YNL250W, strain rad50, active compounds read low 1.02 | S. cerevisiae deletion strains, locus YNL271C, strain bni1, active compounds read low 1.02 | S. cerevisiae deletion strains, locus YNL298W, strain CLA4, active compounds read low 1.02 | S. cerevisiae deletion strains, locus YNL307C, strain MCK1, active compounds read low 1.02 | S. cerevisiae deletion strains, locus YNL322C, strain KRE1 (second series), active compounds read low 0.993 | S. cerevisiae deletion strains, locus YNR049C, strain mso1, active compounds read low 0.99 | S. cerevisiae deletion strains, locus YNR052C, strain pop2, active compounds read low 1.02 | S. cerevisiae deletion strains, locus YOL006C, strain TOP1, active compounds read low 0.977 | S. cerevisiae deletion strains, locus YOL012C, strain htz1 1.02 | S. cerevisiae deletion strains, locus YOL147C, strain pex11, active compounds read low 1.02 | S. cerevisiae deletion strains, locus YOR001W, strain rrp6, active compounds read low 0.993 | S. cerevisiae deletion strains, locus YOR061W, strain CKA2, active compounds read low 1.01 | S. cerevisiae deletion strains, locus YOR069W, strain VPS5, active compounds read low 1.02 | S. cerevisiae deletion strains, locus YOR070C, strain gyp1, active compounds read low 1 | S. cerevisiae deletion strains, locus YOR080W, strain dia2, active compounds read low 0.99 | S. cerevisiae deletion strains, locus YOR083W, strain WHI5, active compounds read low 0.996 | S. cerevisiae deletion strains, locus YOR106W, strain vam3, active compounds read low 0.979 | S. cerevisiae deletion strains, locus YOR136W, strain idh2, active compounds read low 1.01 | S. cerevisiae deletion strains, locus YOR144C, strain elg1, active compounds read low 1.02 | S. cerevisiae deletion strains, locus YOR184W, strain ser1, active compounds read low 1 | S. cerevisiae deletion strains, locus YOR231W, strain MKK1, active compounds read low 0.997 | S. cerevisiae deletion strains, locus YOR265W, strain rbl2, active compounds read low 0.988 | S. cerevisiae deletion strains, locus YOR270C, strain vph1, active compounds read low 0.931 | S. cerevisiae deletion strains, locus YOR290C, strain snf2, active compounds read low 0.967 | S. cerevisiae deletion strains, locus YOR316C, strain cot1, active compounds read low 1.03 | S. cerevisiae deletion strains, locus YPL051W, strain arl3, active compounds read low 1.02 | S. cerevisiae deletion strains, locus YPL078C, strain atp4, active compounds read low 0.976 | S. cerevisiae deletion strains, locus YPL106C, strain sse1, active compounds read low 1 | S. cerevisiae deletion strains, locus YPL240C, strain hsp82, active compounds read low 1 | S. cerevisiae deletion strains, locus YPL241C, strain CIN2, active compounds read low 1.01 | S. cerevisiae deletion strains, locus YPL256C, strain CLN2, active compounds read low 0.985 | S. cerevisiae deletion strains, locus YPR119W, strain clb2, active compounds read low 1.01 | S. cerevisiae deletion strains, locus YPR141C, strain kar3, active compounds read low 1.02 | S. cerevisiae deletion strains, locus YPR163C, strain tif3, active compounds read low 1.02 | S. cerevisiae deletion strains, locus YPR167C, strain met16, active compounds read low 1.02 | S. cerevisiae deletion strains, strain wtn01, active compounds read low 1.03 | S. cerevisiae strains, strain wild type, active compounds read low 1.01
